This note sets out measurements from PubChem BioAssay (NCI).

Compounds without any hit were thinned out: in the full panel of roughly 83,000, 20% have a hit.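 Results are percent growth after 48 hours of single-concentration exposure. 100 means growth as in untreated cells, lower positive values show inhibition; negative values down to -100 show cell death.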 Unmarked numbers belong to inactive results. Activity calls are given as the source filed them. How the source made its calls: active means growth percent below 10; inactive means the rest.

Test in all cases: NCI-60 one-dose screen, 48 h (100 = growth as untreated, 0 = no growth, -100 = all killed)
One test has as its system HCT-15 colon. As to conditions: 10 µM unless noted.
A further test relates to HT29 colon. The settings on record: 10 µM unless noted.
The next test has as its system SNB-75 CNS. The settings on record: 10 µM unless noted.
A further test deals with SNB-19 CNS. As to conditions: 10 µM unless noted.
The test system of a further test is U251 CNS. As to conditions: 10 µM unless noted.
The next test deals with PC-3 prostate. The settings on record: 10 µM unless noted.
The next test has as its system SK-MEL-5 melanoma. As to conditions: 10 µM unless noted.
A further test deals with UACC-62 melanoma. The settings on record: 10 µM unless noted.
The test system of the next test is LOX IMVI melanoma. As to conditions: 10 µM unless noted.
The test system of another test is EKVX NSCLC. As to conditions: 10 µM unless noted.
For the next test, the system named is SN12C renal. As to conditions: 10 µM unless noted.
Another test deals with UO-31 renal. As to conditions: 10 µM unless noted.
For another test, the system named is ACHN renal. The settings on record: 10 µM unless noted.
For another test, the system named is CAKI-1 renal. The settings on record: 10 µM.
A further test deals with A498 renal. As to conditions: 10 µM unless noted.
The test system of a further test is CCRF-CEM leukemia. The settings on record: 10 µM unless noted.
The test system of another test is SK-MEL-28 melanoma. As to conditions: 10 µM unless noted.
The next test deals with SK-MEL-2 melanoma. As to conditions: 10 µM unless noted.
In the next test the test system is TK-10 renal. As to conditions: 10 µM unless noted.
Another test concerns MOLT-4 leukemia. The settings on record: 10 µM unless noted.

`COc1cc2c3c(n(CCCN4CCCC4)c(=O)c2cc1OC)-c1cc2c(cc1C3=O)OCO2`: the growth is -61.7% (active) with HCT-15 colon; -76% (active) in the test with HT29 colon; -74.6% (active) in the test with SNB-75 CNS; -48.9% (active) in the test on SNB-19 CNS; -96.2% (active) in the test with U251 CNS; -64.5% (active) with PC-3 prostate. In addition, the growth in the test on SK-MEL-5 melanoma is 87.5%; with UACC-62 melanoma, 73.9%; in the test on LOX IMVI melanoma, -80.1% (active); in the test with EKVX NSCLC it was -55.3% (active); in the test with SN12C renal, 11.8%; with UO-31 renal, 40.4%. The growth was 55.6% in the test on ACHN renal, 55.3% with CAKI-1 renal, 80.2% with A498 renal and -11.9% (active) in the test on CCRF-CEM leukemia.
As to `Cc1ccc(-c2csc(N/N=C/c3nc4ccccc4n3C3CC3)n2)cc1`, the growth in the test on HCT-15 colon was 80.6%; in the test with HT29 colon it was 92.2%; in the test on SNB-75 CNS, 22%; with SNB-19 CNS, 81.2%; in the test on U251 CNS it was 43.8%; with PC-3 prostate, 61.6%. Besides, the growth in the test on SK-MEL-5 melanoma is 5.51% (active); in the test with UACC-62 melanoma it was 95.1%; with SK-MEL-28 melanoma, 103%; with SK-MEL-2 melanoma, 74.7%; with EKVX NSCLC, 97.5%; in the test with SN12C renal, 82.8%. Moreover, the growth in the test with UO-31 renal was 16.1%; in the test with TK-10 renal, 141%; in the test with ACHN renal, 1.34% (active); with CAKI-1 renal, 77.9%; with A498 renal it was 78.3%; in the test on CCRF-CEM leukemia it was -20.9% (active). Moreover, the growth in the test on MOLT-4 leukemia was 37.3%.
As to `CC(=O)Nc1cccc(-n2cnc3cc(-c4ccc(O)cc4)ccc32)c1`, the growth in the test with HCT-15 colon was 24.8%; in the test on HT29 colon, 28.2%; in the test with SNB-75 CNS, -31.7% (active); in the test on SNB-19 CNS, 33.4%; with U251 CNS, 23.1%; with PC-3 prostate, 35.7%. In addition, the growth with SK-MEL-5 melanoma was 28.3%; with UACC-62 melanoma, 36.5%; in the test with LOX IMVI melanoma, 36.6%; in the test on SK-MEL-2 melanoma it was 29.2%; with EKVX NSCLC, 56.6%; in the test with SN12C renal it was 38.1%. For the same compound, the growth in the test with UO-31 renal was 28.1%; in the test on TK-10 renal it was 72.6%; with ACHN renal, 33%; in the test with CAKI-1 renal, 23.3%; with A498 renal, -32.6% (active); with CCRF-CEM leukemia it was 23.6%. The growth with MOLT-4 leukemia was 21.5%.
`COc1ccc(NC(=O)Cn2cc(CN3C(=O)c4ccc([N+](=O)[O-])cc4C3=O)nn2)cc1`: the growth with HCT-15 colon was 98.2%; with HT29 colon it was 109%; with SNB-75 CNS, 73.9%; with SNB-19 CNS, 93.6%; in the test on U251 CNS, 100%; with PC-3 prostate, 98.6%. For the same compound, the growth in the test with SK-MEL-5 melanoma is 102%; in the test with UACC-62 melanoma it was 91.3%; in the test with SK-MEL-28 melanoma it was 110%; in the test on SK-MEL-2 melanoma, 112%; in the test with EKVX NSCLC, 105%; in the test on SN12C renal it was 99.7%. Also, the growth was 88.1% in the test with UO-31 renal; 103% in the test with TK-10 renal; 104% in the test on ACHN renal; 87.7% with CAKI-1 renal; 88.2% in the test with A498 renal; 109% with CCRF-CEM leukemia. In addition, the growth in the test with MOLT-4 leukemia was 101%.
For the compound `CCN1C(=O)N(CC)C2SC(N/N=C/C=C/c3ccccc3OC)=NC21` (stereo not given), the growth in the test with HCT-15 colon is 13.7%; in the test on HT29 colon, 6.38% (active); in the test with SNB-75 CNS it was 18.8%; in the test with SNB-19 CNS, 25.5%; in the test on U251 CNS, 18.1%; with PC-3 prostate, 26.7%. For the same compound, the growth in the test on SK-MEL-5 melanoma was 13.2%; with UACC-62 melanoma it was 37.1%; with LOX IMVI melanoma, 5.74% (active); with SK-MEL-2 melanoma it was 51.5%; in the test on EKVX NSCLC, 46.8%; in the test on SN12C renal it was 28.6%. The growth was 40.2% in the test with UO-31 renal; 52.1% in the test with TK-10 renal; 29.9% in the test with ACHN renal; 46.7% in the test with CAKI-1 renal; 11.3% with CCRF-CEM leukemia; 16.9% with MOLT-4 leukemia.
For `Brc1cccc(/C=N/Nc2nc(N/N=C/c3cccc(Br)c3)nc(N3CCOCC3)n2)c1`, the growth was -8.94% (active) with HCT-15 colon; 6.61% (active) in the test with HT29 colon; 107% in the test with SNB-75 CNS; 77.9% in the test with SNB-19 CNS; 42.7% in the test on U251 CNS; 36.5% in the test with PC-3 prostate. For the same compound, the growth in the test on SK-MEL-5 melanoma was 20.7%; in the test with UACC-62 melanoma it was 56%; in the test on LOX IMVI melanoma, 5.23% (active); in the test on SK-MEL-2 melanoma, 2.64% (active); in the test with EKVX NSCLC, 49%; in the test on SN12C renal, 44.2%. Also, the growth in the test with UO-31 renal was 25.5%; in the test on ACHN renal, 26.3%; in the test with CAKI-1 renal it was 15.4%; in the test with CCRF-CEM leukemia, 21%; in the test with MOLT-4 leukemia, 10.2%.
On to `CCOC(=O)/C(F)=C/C1CC1CCc1cccc(C(F)(F)F)c1` (stereo not given), for which the growth was 101% in the test with HCT-15 colon; 107% with HT29 colon; 102% with SNB-75 CNS; 97.1% in the test with SNB-19 CNS; 113% in the test on U251 CNS; 105% with PC-3 prostate. For the same compound, the growth is 100% with SK-MEL-5 melanoma; 96.5% in the test on UACC-62 melanoma; 102% in the test with LOX IMVI melanoma; 101% with EKVX NSCLC; 104% with SN12C renal; 90.4% in the test with UO-31 renal. The growth in the test on TK-10 renal is 99.5%; in the test on ACHN renal, 100%; with CAKI-1 renal, 89.4%; with A498 renal it was 93.7%; with CCRF-CEM leukemia, 110%; with MOLT-4 leukemia, 104%.
As to `O=C1c2c(c3c4cc(Br)ccc4[nH]c3c3ccc4ccccc4c23)C(=O)N1CCN1CCNCC1`, the growth in the test with HCT-15 colon was -87.3% (active); in the test on HT29 colon, 8.96% (active); in the test with SNB-75 CNS, 85%; in the test with SNB-19 CNS, 77.3%; in the test with U251 CNS, -47.3% (active); with PC-3 prostate, 67.2%. The growth was 91.4% in the test on SK-MEL-5 melanoma; 78.8% with UACC-62 melanoma; 95.9% in the test with SK-MEL-28 melanoma; 113% in the test with SK-MEL-2 melanoma; 85.9% in the test with EKVX NSCLC; 84.8% with SN12C renal. In addition, the growth in the test on UO-31 renal is 58.7%; in the test with TK-10 renal, 148%; in the test with ACHN renal, 69.6%; with CAKI-1 renal, 66.1%; in the test on A498 renal it was 97.1%; in the test with CCRF-CEM leukemia it was 3.91% (active). In addition, in the test on MOLT-4 leukemia, the growth is 4.47% (active).
